Test results published in PubChem BioAssay (EPA / NIEHS).
Records with an inconclusive call do not appear. The source made the active and inactive calls. How the source made its calls: active means hit-call score of the fitted dose curve at least 0.9, where 1 is the maximum; inconclusive means response in the unintended direction; inactive means score below 0.9.

The compounds below were run on Sodium/Iodide Symporter (NIS), SLC5A5 (gene 6528) (assay: CPHEA_Stoker_NIS_Inhibition_RAIU: CPHEA's Radioactive Iodide Uptake (RAIU) Assay for Sodium/Iodide Symporter (NIS) Inhibition, Stoker and Laws Labs (AID 2283841)).
Method: CPHEA_Stoker_NIS is a cell-based, single-readout assay that uses hNIS-HEK293T-EPA, a novel human kidney cell line expressing human NIS, with measurements taken at 2 hours after chemical dosing in a 96-well plate. This radioactive iodide uptake (RAIU) assay is used to identify inhibitors of NIS-mediated iodide uptake. A parallel cytoxicity assay (Cell Titer Glo, Promega) was also run in the same cell line.CPHEA_Stoker_NIS_Inhibition_RAIU is one of 2 assay components measured from the CPHEA_Stoker_NIS assay. It is designed to make measurements of radioactive substrate uptake to understand transporter function, as detected with 125-i signals by MicroBeta radioactivity plate reader technology.Data from the assay component CPHEA_Stoker_NIS_Inhibition_RAIU was analyzed at the endpoint, CPHEA_Stoker_NIS_Inhibition_RAIU, in the positive analysis fitting direction relative to DMSO as the negative control and baseline of activity. Measures of radioactive substrate uptake for loss-of-signal activity can be used to understand the effects on transporter function at the pathway level as they relate to the sodium-iodide symporter, gene SLC5A5. To generalize the intended target to other relatable targets, this assay endpoint is annotated to the transporter intended target family, where the subfamily is sodium-iodide symporter (NIS).
hNIS-HEK293T-EPA cells were seeded with a MultiFlo FX dispenser (BioTek, Winooski, VT) into ScintiPlate-96 microplates (Perkin Elmer, Waltham, MA) at a density of 4.0x10^4 cells per well in 200uL growth media and incubated for 40 hours before experimentation. On day of the assay, carrier-free 125I (Perkin-Elmer, Waltham, MA; specific activity: 17.4Ci/mg) was diluted with Hanks' balanced salt solution (Sigma, St. Louis, MO) supplemented with 10mM HEPES (uptake buffer; pH 7.4) at 5uCi/mL (288pg 125I/mL uptake buffer; 2.30nM). The assay was initiated by washing cells twice with 200uL uptake buffer using a 96-well Tecan HydroSpeed plate washer (Tecan, Mannedorf, Switzerland). Uptake buffer (59.7uL) was then added back to each well. Chemical samples (350nL at 200X) were administered using the HDR tool as previously described to achieve a 1X chemical/0.5% final DMSO concentration with subsequent addition of 10uL of 125I dilution (final [125I]: 329pM; 2.88pg/well) for a final reaction volume of 70uL/well. Cells were incubated at room temperature for 2 hours and then washed twice with 200uL ice cold uptake buffer. All uptake buffer was aspirated from wells, plates were sealed, and read on a MicroBeta2 plate reader (Perkin Elmer, Waltham, MA) using a detection protocol to measure CPM corresponding to intracellular 125I concentration. Each chemical concentration (0.001, 0.01, 0.1, 1.0, 10, and 100uM) was assayed in triplicate with three independent biological replicate plates (3 sequential cell passages). Additionally, a concentration response of NaClO4 (0.001, 0.01, 0.1, 1.0, 10, and 100uM) served as a positive control inhibition curve on each RAIU assay plate. DMSO control wells were assayed on each plate as a measure of maximum iodide uptake for normalization and determination of intra- and inter-assay variation. (Toxicol In Vitro, 2017, 40:66-78).
In the case of `O=C(OCc1ccccc1)c1ccc(O)cc1`, the outcome is reported as “inactive”. For `C/C=C/C=C/CCCCCCCO`, the outcome was “inactive”. With `CC(C)c1ccc(O)c(C(C)C)c1` the outcome was “inactive”. With `CCCCCCCCCCCCCCCCCCOS(=O)(=O)O` the outcome was “inactive”. In the case of `O=C(O)c1cc(O)c2ccccc2c1O`, the outcome is reported as “inactive”. In the case of `C=C1C[C@H]2[C@@H]3C=C(C)C4=CC(=O)CC[C@]4(C)[C@H]3CC[C@]2(C)[C@@]1(OC(C)=O)C(C)=O`, the outcome is reported as “inactive”. With `Oc1ccc(-c2ccccc2)c(Cl)c1` the outcome was “inactive”. In the case of `CCCCCCCCCC[N+](C)(CCCCCCCCCC)CCC[Si](OC)(OC)OC`, the outcome is reported as “inactive”. With `c1ccc(Nc2cccc3ccccc23)cc1` the AC50 was 21.5 µM (active). For `COc1ccc(C(=O)c2ccccc2)c(O)c1`, the outcome was “inactive”. In the case of `C=CCOC(=O)c1ccc(C(=O)OCC=C)c(C(=O)OCC=C)c1`, the AC50 is reported as 10.2 µM (active). With `O=C(OCCc1ccccc1)c1ccccc1` the outcome was “inactive”. With `O=C(Oc1ccccc1)c1ccccc1O` the outcome was “inactive”. `CCCCCCCOC(=O)c1ccc(O)cc1` was tested, and the outcome was “inactive”. With `CO[Si](C)(C)OC` the outcome was “inactive”. In the case of `O=C(Nc1ccccc1)c1cc(Cl)ccc1O`, the AC50 is reported as 0.851 µM (active). In the case of `CN(C)c1ccc2nc3ccc(=[N+](C)C)cc-3sc2c1`, the outcome is reported as “inactive”. With `CCCCC/C=C\C/C=C\CCCCCCCC(=O)O` the outcome was “inactive”. For `C[N+](C)(C)CCCNS(=O)(=O)C(F)(F)C(F)(F)C(F)(F)C(F)(F)C(F)(F)C(F)(F)C(F)(F)C(F)(F)F`, the AC50 was 7.09 µM (active). In the case of `Cc1ccc([N+](=O)[O-])cc1N`, the outcome is reported as “inactive”. With `COc1ccc(-c2coc3cc(O)cc(O)c3c2=O)cc1` the AC50 was 9.92 µM (active).
